Reference: ChEMBL document CHEMBL1961873, “Compounds: GSK PKIS; Assays: Nanosyn kinase panel” (2012)

Molecular target: T1, Serine/threonine-protein kinase BRSK1 (Homo sapiens) (UniProt Q8TDC3)
T1 sequence (whole entry): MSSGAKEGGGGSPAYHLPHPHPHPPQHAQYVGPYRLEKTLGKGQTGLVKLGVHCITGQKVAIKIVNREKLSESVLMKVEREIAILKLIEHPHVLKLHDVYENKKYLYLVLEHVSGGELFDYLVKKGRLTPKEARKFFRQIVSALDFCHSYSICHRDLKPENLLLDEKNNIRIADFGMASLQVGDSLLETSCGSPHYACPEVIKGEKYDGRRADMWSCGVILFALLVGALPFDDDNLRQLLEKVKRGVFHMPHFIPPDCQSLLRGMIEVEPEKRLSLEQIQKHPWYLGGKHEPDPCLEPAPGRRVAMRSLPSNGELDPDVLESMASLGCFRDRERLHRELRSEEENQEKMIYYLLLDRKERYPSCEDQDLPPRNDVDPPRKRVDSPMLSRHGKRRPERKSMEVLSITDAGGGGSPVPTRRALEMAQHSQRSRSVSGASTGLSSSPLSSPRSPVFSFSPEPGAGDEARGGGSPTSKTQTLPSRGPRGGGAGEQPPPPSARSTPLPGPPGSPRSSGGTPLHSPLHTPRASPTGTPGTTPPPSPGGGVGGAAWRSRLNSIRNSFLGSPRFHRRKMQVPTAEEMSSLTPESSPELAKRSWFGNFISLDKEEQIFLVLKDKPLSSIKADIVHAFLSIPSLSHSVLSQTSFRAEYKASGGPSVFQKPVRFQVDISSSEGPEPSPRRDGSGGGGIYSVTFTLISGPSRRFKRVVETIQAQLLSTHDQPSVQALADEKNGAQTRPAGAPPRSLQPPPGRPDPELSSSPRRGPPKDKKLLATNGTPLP
Details: at 0.1 µM

Compound	inhibition [%]
COc1ccc(-c2coc3ncnc(N)c23)cc1	3.33
CS(=O)(=O)CCNCc1ccc(-c2ccc3ncnc(Nc4ccc(OCc5ccccc5)c(Cl)c4)c3c2)o1	0.43
COc1cc2ncn(-c3cc(O[C@H](C)c4ccccc4Cl)c(C(N)=O)s3)c2cc1OC	30.1
CCn1c(-c2nonc2N)nc2cnc(Oc3cccc(NC(=O)c4ccc(OCCN5CCOCC5)cc4)c3)cc21	1.86
CCn1c(-c2nonc2N)nc2c(N3CCCC3)nccc21	1.14
Cc1nn(C)c2cc(N(C)c3ccnc(Nc4cccc(S(N)(=O)=O)c4)n3)ccc12	1.45
Fc1cccc(COc2ccc(Nc3ncnc4cc(-c5ccc[nH]5)sc34)cc2Cl)c1	0.67
CCn1c(-c2nonc2N)nc2c(C#CC(C)(C)O)nc(CN3CCCC3)cc21	0.47
O=C1Nc2ccc(C(=O)c3ccco3)cc2C1=Cc1cc(Cl)c(O)c(Cl)c1	1.94
CC1=C(C(=O)Nc2ccc3[nH]ncc3c2)C(c2ccc3ccccc3c2)CC(=O)N1 (centres undefined)	1.91
Fc1cccc(COc2ccc(Nc3ncnc4sc(-c5cccs5)cc34)cc2Cl)c1	0.56

Molecular target: T1, Serine/threonine-protein kinase BRSK1 (Homo sapiens)
Details: at 1 µM

Compound	inhibition [%]
CCCN1CCC(Oc2cc(Nc3nc(Nc4cccc(F)c4C(N)=O)c4cc[nH]c4n3)c(OC)cc2Cl)CC1	-0.28
COc1cc(C)c(NC(=O)CN(C)C)cc1Nc1nc(Nc2cccc(F)c2C(N)=O)c2cc[nH]c2n1	0.73
CC1=C(C(=O)Nc2ccc3[nH]ncc3c2)C(c2ccc(Cl)c(Cl)c2)CC(=O)N1 (centres undefined)	10.1
CCn1c(-c2nonc2N)nc2cncc(C(=O)N3CC[C@H](N)C3)c21	2.48
NS(=O)(=O)c1ccc(N/N=C2\C(=O)Nc3ccc(C(=O)NCCc4c[nH]cn4)cc32)cc1	63.5
CCCN1CCC=C(c2ccc(Nc3nc(Nc4ccccc4C(N)=O)c4cc[nH]c4n3)c(C)c2)C1	4.05
CCn1c(-c2nonc2N)nc2cncc(C(=O)N3CCNCC3)c21	-2.27
Nc1nc(-c2ccc3c(c2)C(=Cc2cc(Br)c(O)c(Br)c2)C(=O)N3)cs1	6.62
COc1ccc2cc(-c3c(-c4ccncc4)nc(-c4ccc([S+](C)[O-])cc4)n3C)ccc2c1 (centres undefined)	3.16
CC(C)=Cc1cccc2c1/C(=N/Nc1ccc(S(N)(=O)=O)cc1)C(=O)N2	45
CS(=O)(=O)CCNCc1nc(-c2ccc3ncnc(Nc4ccc(F)c(Cl)c4)c3c2)cs1	1.59
NC(=O)c1ccc(-c2nc(-c3ccccn3)c(-c3ccc4c(c3)OCO4)[nH]2)cc1	-0.03
COC(=O)Nc1nc2cc(Oc3cccc(NC(=O)Nc4cc(C(F)(F)F)ccc4F)c3)ccc2[nH]1	1.87
Cc1nnc(-c2ccc(C)c(-c3ccc(C(=O)Nc4cccc(C#N)c4)cc3)c2)o1	1.01
COc1ccc(-c2ccncc2)cc1C(N)=O	4.66
CC(=O)Nc1cccc(C#Cc2cncnc2Nc2ccc(OCc3cccc(F)c3)c(Cl)c2)n1	5.34
Cc1ccc(C(=O)NC2CCCCC2)cc1-c1ccc(C(=O)NCC2CC2)cc1	0.64

Compound	inhibition [%]
COc1ccc(-c2nn3ncccc3c2-c2ccnc(Nc3ccc(Cl)c(C(F)(F)F)c3)n2)cc1	1.98
CC1=C(C(=O)Nc2ccc3[nH]ncc3c2)C(c2ccc(F)cc2)NC(=O)N1 (centres undefined)	8.31
COc1cc2ncn(-c3cc(O[C@@H](C)c4ccccc4Cl)c(C(N)=O)s3)c2cc1OC	44
CS(=O)(=O)CCN(CC#N)Cc1ccc(-c2ccc3ncnc(Nc4ccc(OCc5cccc(F)c5)c(Cl)c4)c3c2)o1	-2.91
O=C1NC(=O)C(c2ccccc2Cl)=C1Nc1cccc(O)c1	6.4
COc1ccc(-c2coc3ncnc(N)c23)cc1	4.41
CS(=O)(=O)CCNCc1ccc(-c2ccc3ncnc(Nc4ccc(OCc5ccccc5)c(Cl)c4)c3c2)o1	-0.39
COc1cc2ncn(-c3cc(O[C@H](C)c4ccccc4Cl)c(C(N)=O)s3)c2cc1OC	64.9
CCn1c(-c2nonc2N)nc2cnc(Oc3cccc(NC(=O)c4ccc(OCCN5CCOCC5)cc4)c3)cc21	0.26
CCn1c(-c2nonc2N)nc2c(N3CCCC3)nccc21	1.31
Cc1nn(C)c2cc(N(C)c3ccnc(Nc4cccc(S(N)(=O)=O)c4)n3)ccc12	0.63
Fc1cccc(COc2ccc(Nc3ncnc4cc(-c5ccc[nH]5)sc34)cc2Cl)c1	1.16
CCn1c(-c2nonc2N)nc2c(C#CC(C)(C)O)nc(CN3CCCC3)cc21	2.17
O=C1Nc2ccc(C(=O)c3ccco3)cc2C1=Cc1cc(Cl)c(O)c(Cl)c1	8.43
CC1=C(C(=O)Nc2ccc3[nH]ncc3c2)C(c2ccc3ccccc3c2)CC(=O)N1 (centres undefined)	20.8
Fc1cccc(COc2ccc(Nc3ncnc4sc(-c5cccs5)cc34)cc2Cl)c1	-0.44
